# High-throughput results (PubChem)
# CYP2C9 inh: inhibitors of human CYP2C9 | P11712 | inhibition, % at 5 µM | 96,000 tested, 20% active | CYP2C9 Supersomes, luciferin-H conversion, luminescence;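 active = blocking of liver enzyme CYP2C9 beyond about 50% at 5 µM, limit read from the data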
# Target sequence (P11712 whole entry, looked up): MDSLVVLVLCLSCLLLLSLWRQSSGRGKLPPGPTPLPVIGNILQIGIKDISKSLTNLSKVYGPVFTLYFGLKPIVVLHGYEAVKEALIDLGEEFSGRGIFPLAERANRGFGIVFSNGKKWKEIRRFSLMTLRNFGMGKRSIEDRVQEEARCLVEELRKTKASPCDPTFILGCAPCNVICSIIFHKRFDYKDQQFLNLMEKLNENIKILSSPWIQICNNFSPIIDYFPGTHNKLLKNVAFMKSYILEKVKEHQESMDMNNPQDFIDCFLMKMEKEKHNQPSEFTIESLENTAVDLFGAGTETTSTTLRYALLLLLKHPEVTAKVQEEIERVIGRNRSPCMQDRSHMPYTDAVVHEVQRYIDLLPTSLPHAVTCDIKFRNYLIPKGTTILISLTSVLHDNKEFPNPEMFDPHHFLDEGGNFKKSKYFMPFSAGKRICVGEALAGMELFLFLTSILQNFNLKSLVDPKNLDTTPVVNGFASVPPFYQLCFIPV
# PostGolgi yeast: growth inhibition of a yeast mutant, post-Golgi transport screen | inhibition, % at 10 µM | 98,000 tested, 0.9% active | AID 739 | post-Golgi transport phenotypic cell assay;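 also: yeast cells grown in 1536-well plates; yeast grown about 18 h at 30C before absorbance read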
# CYP2C19 inhib: blocks human cytochrome P450 2C19. AID 778. P33261. 96,000 tested, 21% active. inhibition, % at 5 µM. CYP2C19 Supersomes, luciferin-H EGE luminescence, 30 min;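 active = CYP2C19 inhibition above a set limit at 5 µM in the primary screen, cut at about 50% in these data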;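 also: plate controls were negative control wells for no effect and 2.5 mM tranylcypromine positive control for full effect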
# PostGolgi ctrl: growth of the yeast control strain, post-Golgi counter-screen; efflux-deficient yeast background strain, growth absorbance A615, 16 h; inhibition, % at 10 µM; 98,000 tested, 5% active
# CYP2C19 activ: cytochrome P450 2C19 (human) activation; P33261; recombinant CYP2C19, luciferin-H EGE luminescence; active compounds read high; 0 = fully inhibited enzyme, 1 = untreated enzyme; activation factor at 5 µM; 96,000 tested, under 10 active;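 active = activation factor of at least 2 at 5 µM in the primary screen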;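 also: 0 = wells with 2.5 mM tranylcypromine and 1 = vehicle-only wells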
# CYP2C9 activ: increases human cytochrome P450 2C9 activity | P11712 | recombinant CYP2C9, luciferin-H conversion, luminescence; active compounds read high; factor 1 = untreated enzyme, 0 = blocked | activation factor at 5 µM | 96,000 tested, 1.4% active | AID 1024;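 active = activation factor of 2 or more for CYP2C9 at a 5 µM dose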;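 also: 0 = sulfaphenazole-blocked wells and 1 = vehicle-only wells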
# Active calls of the source: *; / = no result shown. Only some compounds are listed: those with a hit (about 32% of all), similar ones and a draw of the others. Rule as the data show it, unless noted: active = inhibition above about 30%; inactive = the rest.
SMILES,CYP2C9 inh,PostGolgi yeast,CYP2C19 inhib,PostGolgi ctrl,CYP2C19 activ,CYP2C9 activ
O=C(NCNC(=O)c1ccccc1)c1ccccc1,-3,7,94*,0,0.1,1
Cc1cccc(-n2c(SCC(=O)Nc3nnc(C)s3)nnc2-c2ccoc2C)c1,23,4,24,3,0.8,0.8
O=C(O)Cn1cc2c(n1)CCCC2,1,2,0,4,1,1
O=c1c2ccccc2ncn1Cc1nc2ccccc2s1,77*,-1,82*,16,0.2,0.2
COc1ccc(N(CC(=O)Nc2cc(C)on2)S(=O)(=O)c2cc(C)ccc2C)cc1,95*,-6,98*,5,0,0
Nc1cc(OC(=O)c2ccco2)nn1S(=O)(=O)c1ccc(F)cc1,28,-4,-6,3,1.1,0.7
CCCCCCN=CC1=C(O)C(C(=O)OC)C(C)(C)CC1=O (stereo not drawn),42,2,47,11,0.5,0.6
CCCC(=O)NC1=C(C#N)C2(CCCC2)Cc2ccccc21,13,-11,41,15,0.6,0.9
Cc1c(NC(=O)CSc2nc3ccccc3n2C)c(=O)n(-c2ccccc2)n1C,-106,4,1,17,1,2.1*
COc1ccc(OC)c(NS(=O)(=O)c2ccc(SC)cc2)c1,/,5,/,14,/,/
CC(=O)C1=C(C)NC(SCC(=O)c2ccc(Cl)cc2)=C(C#N)C1CC(C)C (stereo not drawn),95*,5,99*,11,0,0
c1ccc(CSc2nnc(-c3ccncc3)o2)cc1,93*,22,97*,7,0,0.1
CCn1cc(SCC(=O)N2CCOCC2)c2ccccc21,0,1,59*,5,0.4,1
CCOC(=O)c1sc2nc(CC(=O)OC)nc(NCc3ccc(F)cc3)c2c1C,18,-19,18,-4,0.8,0.8
O=c1cc2c(nn1Cc1c(Cl)cccc1Cl)-c1ccccc1CC2,50*,16,36,32*,0.6,0.5
O=C(NCCc1cccs1)C1CC(c2ccccc2[N+](=O)[O-])=NO1 (stereo not drawn),-16,6,30,3,0.7,1.2
CC(=O)Nc1sc2c(c1C#N)CCCCC2,/,3,/,-4,/,/
O=C(Nc1ccn(Cc2ccc(Cl)cc2)n1)c1ccc2c(c1)OCO2,92*,0,91*,9,0.1,0.1
COc1cc(OC)cc(C(=O)Nn2c(C)nc3ccccc3c2=O)c1,53*,25,36,1,0.6,0.5
C=CCn1c(SCC(=O)O)nnc1-c1ccc(C(C)(C)C)cc1,-5,2,-6,6,1.1,1
Cc1cc(NC(=O)c2ccc3nc(-c4ccccc4)c(-c4ccccc4)nc3c2)no1,1,-3,-2,-6,1,1
COc1ccc(NC(=O)CN(c2ccc(C)cc2)S(C)(=O)=O)c(OC)c1,98*,5,78*,7,0.2,0
Cc1ccc(Cc2cnc(NC(=O)/C(C#N)=C/c3ccc(-c4ccccc4[N+](=O)[O-])o3)s2)cc1,54*,-6,9,-2,0.9,0.5
O=C(O)c1cccc(N2C(=O)c3cccnc3C2=O)c1,21,-3,-5,2,1,0.8
Cc1cc(C)cc(OCC(=O)NC2=NCCS2)c1,-130,14,28,2,0.7,2.3*
SMILES,CYP2C9 inh,PostGolgi yeast,CYP2C19 inhib,PostGolgi ctrl,CYP2C19 activ,CYP2C9 activ
Cc1ccc(NC(=O)CCn2nc(C)cc2C)cc1,-14,3,74*,3,0.3,1.1
O=C(NCc1ccccc1)c1ccc(CN2CCOCC2)cc1,23,5,6,23,0.9,0.8
COC(=O)c1ccc(-c2ccco2)n1Cc1cc(C)ccc1C,7,3,-13,4,1.1,0.9
Cc1ccc(C(=O)Nc2oc(-c3ccccc3)cc2C#N)cc1,2,15,13,1,0.9,1
CCOC(=O)c1c(C)oc2c1c(C(c1ccccc1)N1CCOCC1)c(O)c1ccccc12 (stereo not drawn),41,-4,23,29,0.8,0.6
C=C(C)C(C)(C#CCN1CCCC1)OC(C)=O (stereo not drawn),-9,9,-5,7,1,1.1
O=C1c2ccccc2C(Nc2ccc(F)cc2F)N1CCN1CCOCC1 (stereo not drawn),-17,2,14,4,0.9,1.2
